# Publication PMC7862700, “An all-to-all approach to the identification of sequence-specific readers for epigenetic DNA modifications on cytosine”
# Key:
# Experiment in all cases: DAPPL (digital affinity profiling via proximity ligation, sequencing); 10 mM Tris-HCl pH 7.5, 50 mM NaCl, 1 mM DTT, 4% glycerol, room temperature, 30 min; GST-TFs on glutathione beads, 16-mer random dsDNA library, 0.1% formaldehyde crosslink after washing; high values mean tight binding
# Settings in all cases: protein: recombinant; tags: N-terminal GST; dsDNA, one strand shown
# FLI1 = biological target: T1, FLI1 (Homo sapiens, UniProt Q01543 1-452)
# T1 sequence: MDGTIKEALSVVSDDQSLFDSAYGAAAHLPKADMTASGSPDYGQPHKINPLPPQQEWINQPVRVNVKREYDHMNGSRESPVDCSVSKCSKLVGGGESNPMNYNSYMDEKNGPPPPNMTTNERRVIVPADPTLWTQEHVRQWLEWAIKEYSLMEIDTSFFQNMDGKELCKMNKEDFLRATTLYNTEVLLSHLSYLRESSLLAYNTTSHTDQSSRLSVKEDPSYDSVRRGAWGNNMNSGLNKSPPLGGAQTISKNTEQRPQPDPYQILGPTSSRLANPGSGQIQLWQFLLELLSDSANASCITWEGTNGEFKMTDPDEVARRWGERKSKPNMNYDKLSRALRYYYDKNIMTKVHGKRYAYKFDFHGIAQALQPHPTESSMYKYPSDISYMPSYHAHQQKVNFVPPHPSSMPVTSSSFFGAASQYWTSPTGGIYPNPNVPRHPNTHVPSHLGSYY
# Procedure, shortened: (§1)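 Human transcription factors fused to GST were expressed in yeast, captured on glutathione beads, given DNA barcodes and pooled with a GST-only negative control. Pools were incubated with 200 nmole of a 16-mer random double-stranded DNA library in Tris/NaCl/DTT/glycerol buffer at room temperature for 30 min. They were then washed, crosslinked with 0.1% formaldehyde, proximity-ligated (BsaI/T4 ligase, 1 h, 37 °C), PCR-amplified and sequenced on an Illumina NextSeq500. Binding signal is each 6-mer's read frequency for a factor divided by its frequency for the GST control.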
# ELK1 = biological target: T2, ELK1 (Homo sapiens, UniProt P19419 1-428)
# T2 sequence: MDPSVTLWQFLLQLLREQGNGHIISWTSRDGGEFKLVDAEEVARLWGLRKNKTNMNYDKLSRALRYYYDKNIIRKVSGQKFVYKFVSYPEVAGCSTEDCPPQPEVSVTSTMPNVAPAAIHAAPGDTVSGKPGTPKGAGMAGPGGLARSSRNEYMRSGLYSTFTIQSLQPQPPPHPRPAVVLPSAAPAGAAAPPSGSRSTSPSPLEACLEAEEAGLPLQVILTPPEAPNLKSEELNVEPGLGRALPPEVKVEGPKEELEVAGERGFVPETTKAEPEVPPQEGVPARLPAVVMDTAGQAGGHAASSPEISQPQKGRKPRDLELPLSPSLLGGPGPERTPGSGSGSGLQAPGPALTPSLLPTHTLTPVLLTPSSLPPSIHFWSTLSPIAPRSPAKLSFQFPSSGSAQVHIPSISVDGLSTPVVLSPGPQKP
# Procedure, shortened: as §1
# GABPA = biological target: T3, GABPA (Homo sapiens, UniProt Q06546 1-454)
# T3 sequence: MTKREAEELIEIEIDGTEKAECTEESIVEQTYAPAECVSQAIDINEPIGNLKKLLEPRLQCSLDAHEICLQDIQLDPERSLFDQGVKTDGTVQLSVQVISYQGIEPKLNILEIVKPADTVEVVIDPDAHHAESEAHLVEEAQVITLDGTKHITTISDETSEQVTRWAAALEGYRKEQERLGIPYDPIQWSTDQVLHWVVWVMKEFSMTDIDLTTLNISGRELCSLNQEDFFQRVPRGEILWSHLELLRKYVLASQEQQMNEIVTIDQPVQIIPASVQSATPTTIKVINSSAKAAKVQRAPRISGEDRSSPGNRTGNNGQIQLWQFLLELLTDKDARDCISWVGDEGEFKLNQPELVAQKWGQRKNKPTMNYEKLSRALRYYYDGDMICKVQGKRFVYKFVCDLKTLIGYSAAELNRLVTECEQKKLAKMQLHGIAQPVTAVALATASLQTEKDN
# Procedure, shortened: as §1
# ERG = biological target: T4, ERG (Homo sapiens, UniProt P11308 1-479)
# T4 sequence: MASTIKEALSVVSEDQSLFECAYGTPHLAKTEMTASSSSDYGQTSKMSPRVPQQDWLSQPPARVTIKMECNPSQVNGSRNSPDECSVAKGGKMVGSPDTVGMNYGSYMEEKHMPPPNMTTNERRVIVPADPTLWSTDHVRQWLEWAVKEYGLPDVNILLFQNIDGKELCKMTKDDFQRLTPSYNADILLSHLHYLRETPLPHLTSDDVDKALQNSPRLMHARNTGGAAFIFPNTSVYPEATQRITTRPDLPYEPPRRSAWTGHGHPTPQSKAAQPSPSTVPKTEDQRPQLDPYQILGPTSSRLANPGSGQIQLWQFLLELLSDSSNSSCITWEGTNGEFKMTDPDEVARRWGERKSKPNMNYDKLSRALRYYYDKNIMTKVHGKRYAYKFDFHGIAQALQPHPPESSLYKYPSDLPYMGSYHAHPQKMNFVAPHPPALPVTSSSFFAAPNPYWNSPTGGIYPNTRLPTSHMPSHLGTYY
# Procedure, shortened: as §1
# ELF1 = ELF1 (Homo sapiens, UniProt P32519 1-619)
# Procedure, shortened: as §1
# EHF = biological target: T5, EHF (Homo sapiens, UniProt Q9NZC4 1-300)
# T5 sequence: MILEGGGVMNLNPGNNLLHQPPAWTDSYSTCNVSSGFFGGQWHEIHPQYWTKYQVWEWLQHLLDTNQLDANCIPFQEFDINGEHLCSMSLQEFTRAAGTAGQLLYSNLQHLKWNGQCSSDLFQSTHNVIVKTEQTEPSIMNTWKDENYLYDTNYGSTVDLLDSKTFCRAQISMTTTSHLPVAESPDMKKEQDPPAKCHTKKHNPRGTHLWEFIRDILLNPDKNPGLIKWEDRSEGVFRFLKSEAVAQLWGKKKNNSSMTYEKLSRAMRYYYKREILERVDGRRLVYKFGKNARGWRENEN
# Procedure, shortened: as §1
# SPI1 = SPI1 (Homo sapiens, UniProt P17947 1-270)
# Procedure, shortened: as §1
# SPIB = SPIB (Homo sapiens, UniProt Q01892 1-262)
# Procedure, shortened: as §1
# ELK3 = biological target: T6, ELK3 (Homo sapiens, UniProt P41970 1-407)
# T6 sequence: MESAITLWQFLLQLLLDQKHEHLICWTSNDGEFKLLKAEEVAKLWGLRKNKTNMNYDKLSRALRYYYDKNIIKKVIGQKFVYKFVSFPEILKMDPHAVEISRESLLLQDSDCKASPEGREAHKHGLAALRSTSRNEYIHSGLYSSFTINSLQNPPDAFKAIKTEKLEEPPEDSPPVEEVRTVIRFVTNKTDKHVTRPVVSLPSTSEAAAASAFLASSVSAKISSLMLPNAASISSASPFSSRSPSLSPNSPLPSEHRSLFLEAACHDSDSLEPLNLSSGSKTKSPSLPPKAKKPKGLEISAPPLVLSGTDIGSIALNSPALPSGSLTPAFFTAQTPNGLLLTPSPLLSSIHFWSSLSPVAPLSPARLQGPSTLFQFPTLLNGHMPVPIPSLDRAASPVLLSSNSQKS
# Procedure, shortened: as §1
# Sequence of SPIB (Q01892 whole entry): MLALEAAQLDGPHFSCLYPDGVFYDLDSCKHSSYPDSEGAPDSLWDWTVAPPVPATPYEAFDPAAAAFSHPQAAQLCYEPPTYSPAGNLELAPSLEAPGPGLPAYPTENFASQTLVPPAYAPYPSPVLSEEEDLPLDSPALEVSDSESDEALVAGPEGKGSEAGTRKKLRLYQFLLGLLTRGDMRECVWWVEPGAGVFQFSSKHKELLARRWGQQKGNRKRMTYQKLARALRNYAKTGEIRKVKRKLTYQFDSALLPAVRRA
# Sequence of ELF1 (P32519 whole entry): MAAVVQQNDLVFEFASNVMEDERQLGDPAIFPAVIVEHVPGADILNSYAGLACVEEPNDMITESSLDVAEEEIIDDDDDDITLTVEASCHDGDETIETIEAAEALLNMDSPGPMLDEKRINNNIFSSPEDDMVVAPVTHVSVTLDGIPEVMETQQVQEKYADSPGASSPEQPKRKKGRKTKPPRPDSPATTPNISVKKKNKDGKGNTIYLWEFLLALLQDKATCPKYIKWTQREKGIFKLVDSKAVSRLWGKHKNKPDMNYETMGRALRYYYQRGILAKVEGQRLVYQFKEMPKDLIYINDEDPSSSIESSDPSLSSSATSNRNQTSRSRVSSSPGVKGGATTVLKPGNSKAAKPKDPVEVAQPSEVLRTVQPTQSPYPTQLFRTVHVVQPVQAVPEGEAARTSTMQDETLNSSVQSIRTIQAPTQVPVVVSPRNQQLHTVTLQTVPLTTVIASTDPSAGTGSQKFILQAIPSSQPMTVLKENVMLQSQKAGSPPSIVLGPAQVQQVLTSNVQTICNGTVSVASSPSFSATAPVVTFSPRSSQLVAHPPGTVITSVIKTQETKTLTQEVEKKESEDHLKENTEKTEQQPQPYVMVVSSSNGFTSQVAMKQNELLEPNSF
sequence,measurement,setting,value
TAGTTC,binding signal,FLI1,"1.47 fold enrichment (6-mer frequency, TF over GST control)"
same,binding signal,ELK1,"1.41 fold enrichment (6-mer frequency, TF over GST control)"
same,binding signal,GABPA,"1.28 fold enrichment (6-mer frequency, TF over GST control)"
same,binding signal,ERG,"1.45 fold enrichment (6-mer frequency, TF over GST control)"
same,binding signal,ELF1,"1.37 fold enrichment (6-mer frequency, TF over GST control)"
same,binding signal,EHF,"1.3 fold enrichment (6-mer frequency, TF over GST control)"
same,binding signal,SPI1,"1.43 fold enrichment (6-mer frequency, TF over GST control)"
same,binding signal,SPIB,"1.51 fold enrichment (6-mer frequency, TF over GST control)"
same,binding signal,ELK3,"1.15 fold enrichment (6-mer frequency, TF over GST control)"
